From PubChem BioAssay AID1159580 (chemical genetic matrix, 2015)
Out of some 5,500 compounds screened, about 2,000 (36%) were called active. Inconclusive results (about 18%) are left out. Rule as the data show it: active = normalized growth mostly below about 0.91 (no sharp cut-off); inconclusive = no clear call, values can overlap the other calls; inactive = mostly above about 0.92. The list shows a part of the results.

Assay: chemical genetic growth profiling, strain panel (AID 1159580);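 also: tested at 20 µM; growth read once vehicle control cultures reached saturation at 30 °C; 1 = growth at the plate median or of vehicle wells; lower values mean less growth of the strain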
Details: growth OD

Measured: normalized growth

COc1cc(O)c(C(=O)/C=C/c2ccccc2)c(OC)c1
active: S. cerevisiae deletion strains, locus YAL013W, strain DEP1, active compounds read low 0.897 | S. cerevisiae deletion strains, locus YBR009C, strain hhf1, active compounds read low 0.846 | S. cerevisiae deletion strains, locus YBR023C, strain chs3, active compounds read low 0.893 | S. cerevisiae deletion strains, locus YBR279W, strain paf1, active compounds read low 0.894 | S. cerevisiae deletion strains, locus YCL011C, strain gbp2, active compounds read low 0.867 | S. cerevisiae deletion strains, locus YCL016C, strain dcc1, active compounds read low 0.861 | S. cerevisiae deletion strains, locus YDL074C, strain BRE1, active compounds read low 0.682 | S. cerevisiae deletion strains, locus YDL134C, strain PPH21, active compounds read low 0.807 | S. cerevisiae deletion strains, locus YDL192W, strain arf1, active compounds read low 0.796 | S. cerevisiae deletion strains, locus YDR101C, strain arx1, active compounds read low 0.857 | S. cerevisiae deletion strains, locus YDR137W, strain rgp1, active compounds read low 0.717 | S. cerevisiae deletion strains, locus YDR195W, strain ref2 1.18 [resistant] | S. cerevisiae deletion strains, locus YDR318W, strain mcm21, active compounds read low 0.816 | S. cerevisiae deletion strains, locus YDR392W, strain spt3, active compounds read low 0.373 | S. cerevisiae deletion strains, locus YDR502C, strain sam2, active compounds read low 0.819 | S. cerevisiae deletion strains, locus YER015W, strain faa2, active compounds read low 0.89 | S. cerevisiae deletion strains, locus YER110C, active compounds read low 0.863 | S. cerevisiae deletion strains, locus YER155C, strain BEM2 (second series), active compounds read low 0.807 | S. cerevisiae deletion strains, locus YER155C, strain BEM2, active compounds read low 0.625 | S. cerevisiae deletion strains, locus YGL086W, strain mad1, active compounds read low 0.794 | S. cerevisiae deletion strains, locus YGL240W, strain doc1, active compounds read low 0.819 | S. cerevisiae deletion strains, locus YGL248W, strain PDE1, active compounds read low 0.8 | S. cerevisiae deletion strains, locus YGL253W, strain hxk2, active compounds read low 0.85 | S. cerevisiae deletion strains, locus YGR135W, strain pre9, active compounds read low 0.83 | S. cerevisiae deletion strains, locus YGR229C, strain SMI1, active compounds read low 0.681 | S. cerevisiae deletion strains, locus YGR252W, strain gcn5, active compounds read low 0.667 | S. cerevisiae deletion strains, locus YHR079C, strain IRE1 (second series), active compounds read low 0.909 | S. cerevisiae deletion strains, locus YHR094C, strain hxt1, active compounds read low 0.917 | S. cerevisiae deletion strains, locus YHR129C, strain ARP1, active compounds read low 0.857 | S. cerevisiae deletion strains, locus YHR142W, strain chs7, active compounds read low 0.791 | S. cerevisiae deletion strains, locus YHR200W, strain rpn10, active compounds read low 0.891 | S. cerevisiae deletion strains, locus YIR030C, strain dcg1, active compounds read low 0.898 | S. cerevisiae deletion strains, locus YJL095W, strain BCK1, active compounds read low 0.574 | S. cerevisiae deletion strains, locus YJL129C, strain trk1, active compounds read low 0.779 | S. cerevisiae deletion strains, locus YJL164C, strain tpk1, active compounds read low 0.858 | S. cerevisiae deletion strains, locus YJL166W, strain qcr8, active compounds read low 0.792 | S. cerevisiae deletion strains, locus YJL187C, strain SWE1 (second series), active compounds read low 0.866 | S. cerevisiae deletion strains, locus YKL068W, active compounds read low 0.934 | S. cerevisiae deletion strains, locus YKL160W, strain elf1, active compounds read low 0.852 | S. cerevisiae deletion strains, locus YKR001C, strain vps1, active compounds read low 0.642 | S. cerevisiae deletion strains, locus YLL001W, strain dnm1, active compounds read low 0.899 | S. cerevisiae deletion strains, locus YLR027C, strain aat2, active compounds read low 0.859 | S. cerevisiae deletion strains, locus YLR039C, strain RIC1, active compounds read low 0.674 | S. cerevisiae deletion strains, locus YLR058C, strain SHM2, active compounds read low 0.848 | S. cerevisiae deletion strains, locus YLR102C, strain apc9, active compounds read low 0.922 | S. cerevisiae deletion strains, locus YLR221C, strain rsa3, active compounds read low 0.844 | S. cerevisiae deletion strains, locus YLR258W, strain gsy2, active compounds read low 0.907 | S. cerevisiae deletion strains, locus YLR262C, strain YPT6 (second series), active compounds read low 0.774 | S. cerevisiae deletion strains, locus YLR268W, strain sec22, active compounds read low 0.804 | S. cerevisiae deletion strains, locus YLR320W, strain mms22, active compounds read low 0.748 | S. cerevisiae deletion strains, locus YLR371W, strain rom2, active compounds read low 0.8 | S. cerevisiae deletion strains, locus YLR418C, strain cdc73, active compounds read low 0.41 | S. cerevisiae deletion strains, locus YML032C, strain rad52, active compounds read low 0.826 | S. cerevisiae deletion strains, locus YML120C, strain ndi1, active compounds read low 0.866 | S. cerevisiae deletion strains, locus YML124C, strain tub3, active compounds read low 0.923 | S. cerevisiae deletion strains, locus YMR078C, strain ctf18, active compounds read low 0.898 | S. cerevisiae deletion strains, locus YMR205C, strain PFK2, active compounds read low 0.805 | S. cerevisiae deletion strains, locus YMR223W, strain ubp8, active compounds read low 0.87 | S. cerevisiae deletion strains, locus YMR307W, strain GAS1, active compounds read low 0.502 | S. cerevisiae deletion strains, locus YNL071W, strain lat1, active compounds read low 0.503 | S. cerevisiae deletion strains, locus YNL233W, strain BNI4, active compounds read low 0.766 | S. cerevisiae deletion strains, locus YNL298W, strain CLA4, active compounds read low 0.879 | S. cerevisiae deletion strains, locus YNL307C, strain MCK1, active compounds read low 0.301 | S. cerevisiae deletion strains, locus YOL147C, strain pex11, active compounds read low 0.739 | S. cerevisiae deletion strains, locus YOR070C, strain gyp1, active compounds read low 0.897 | S. cerevisiae deletion strains, locus YOR083W, strain WHI5, active compounds read low 0.852 | S. cerevisiae deletion strains, locus YOR106W, strain vam3, active compounds read low 0.802 | S. cerevisiae deletion strains, locus YOR136W, strain idh2, active compounds read low 0.907 | S. cerevisiae deletion strains, locus YOR144C, strain elg1, active compounds read low 0.878 | S. cerevisiae deletion strains, locus YOR184W, strain ser1, active compounds read low 0.602 | S. cerevisiae deletion strains, locus YOR265W, strain rbl2, active compounds read low 0.903 | S. cerevisiae deletion strains, locus YOR290C, strain snf2, active compounds read low 0.853 | S. cerevisiae deletion strains, locus YPL051W, strain arl3, active compounds read low 0.82 | S. cerevisiae deletion strains, locus YPL078C, strain atp4, active compounds read low 0.864 | S. cerevisiae deletion strains, locus YPL106C, strain sse1, active compounds read low 0.772 | S. cerevisiae deletion strains, locus YPL240C, strain hsp82, active compounds read low 0.919 | S. cerevisiae deletion strains, locus YPR119W, strain clb2, active compounds read low 0.921 | S. cerevisiae deletion strains, locus YPR163C, strain tif3, active compounds read low 0.605 | S. cerevisiae deletion strains, locus YPR167C, strain met16, active compounds read low 0.869 | S. cerevisiae deletion strains, strain wtn01, active compounds read low 0.816
inactive: S. cerevisiae deletion strains, locus YAL021C, strain ccr4, active compounds read low 0.998 | S. cerevisiae deletion strains, locus YAL026C, strain drs2, active compounds read low 0.945 | S. cerevisiae deletion strains, locus YAL030W, strain snc1, active compounds read low 0.941 | S. cerevisiae deletion strains, locus YBL061C, strain skt5, active compounds read low 0.928 | S. cerevisiae deletion strains, locus YBR021W, strain FUR4, active compounds read low 0.895 | S. cerevisiae deletion strains, locus YBR171W, strain sec66, active compounds read low 0.957 | S. cerevisiae deletion strains, locus YBR229C, strain ROT2, active compounds read low 0.942 | S. cerevisiae deletion strains, locus YBR231C, strain swc5, active compounds read low 0.917 | S. cerevisiae deletion strains, locus YCL029C, strain bik1, active compounds read low 0.923 | S. cerevisiae deletion strains, locus YCL061C, strain MRC1, active compounds read low 0.922 | S. cerevisiae deletion strains, locus YCL069W, strain vba3, active compounds read low 0.946 | S. cerevisiae deletion strains, locus YCR088W, strain abp1, active compounds read low 0.96 | S. cerevisiae deletion strains, locus YDL005C, strain med2, active compounds read low 0.98 | S. cerevisiae deletion strains, locus YDL035C, strain GPR1, active compounds read low 0.907 | S. cerevisiae deletion strains, locus YDL040C, strain nat1, active compounds read low 0.937 | S. cerevisiae deletion strains, locus YDL101C, strain DUN1, active compounds read low 0.916 | S. cerevisiae deletion strains, locus YDL185W, strain tfp1, active compounds read low 0.945 | S. cerevisiae deletion strains, locus YDR001C, strain nth1, active compounds read low 0.947 | S. cerevisiae deletion strains, locus YDR069C, strain doa4, active compounds read low 0.963 | S. cerevisiae deletion strains, locus YDR159W, strain sac3, active compounds read low 0.975 | S. cerevisiae deletion strains, locus YDR162C, strain NBP2, active compounds read low 0.947 | S. cerevisiae deletion strains, locus YDR297W, strain sur2, active compounds read low 0.947 | S. cerevisiae deletion strains, locus YDR334W, strain swr1, active compounds read low 0.972 | S. cerevisiae deletion strains, locus YDR335W, strain msn5, active compounds read low 0.949 | S. cerevisiae deletion strains, locus YDR388W, active compounds read low 0.932 | S. cerevisiae deletion strains, locus YEL003W, strain gim4, active compounds read low 0.914 | S. cerevisiae deletion strains, locus YEL037C, strain rad23, active compounds read low 0.948 | S. cerevisiae deletion strains, locus YEL061C, strain CIN8 (second series), active compounds read low 0.966 | S. cerevisiae deletion strains, locus YER016W, strain bim1, active compounds read low 0.945 | S. cerevisiae deletion strains, locus YER111C, strain swi4, active compounds read low 0.987 | S. cerevisiae deletion strains, locus YER167W, strain BCK2, active compounds read low 0.95 | S. cerevisiae deletion strains, locus YFR010W, strain ubp6, active compounds read low 0.944 | S. cerevisiae deletion strains, locus YGL078C, strain dbp3, active compounds read low 0.943 | S. cerevisiae deletion strains, locus YGL167C, strain pmr1, active compounds read low 0.921 | S. cerevisiae deletion strains, locus YGL173C, strain kem1, active compounds read low 0.921 | S. cerevisiae deletion strains, locus YGL227W, strain vid30, active compounds read low 0.968 | S. cerevisiae deletion strains, locus YHR013C, strain ard1, active compounds read low 1.01 | S. cerevisiae deletion strains, locus YHR027C, strain rpn1, active compounds read low 0.942 | S. cerevisiae deletion strains, locus YHR030C, strain SLT2, active compounds read low 0.924 | S. cerevisiae deletion strains, locus YIL066C, strain RNR3, active compounds read low 0.867 | S. cerevisiae deletion strains, locus YIL073C, strain SPO22, active compounds read low 0.733 | S. cerevisiae deletion strains, locus YIL125W, strain kgd1, active compounds read low 0.944 | S. cerevisiae deletion strains, locus YJL092W, strain hpr5, active compounds read low 0.945 | S. cerevisiae deletion strains, locus YJL095W, strain BCK1 (second series), active compounds read low 0.945 | S. cerevisiae deletion strains, locus YJL115W, strain asf1, active compounds read low 0.979 | S. cerevisiae deletion strains, locus YJL134W, strain LCB3, active compounds read low 0.953 | S. cerevisiae deletion strains, locus YJL154C, strain vps35, active compounds read low 0.975 | S. cerevisiae deletion strains, locus YJL168C, strain set2, active compounds read low 0.943 | S. cerevisiae deletion strains, locus YKL009W, strain mrt4, active compounds read low 0.89 | S. cerevisiae deletion strains, locus YKL085W, strain MDH1 (second series), active compounds read low 0.952 | S. cerevisiae deletion strains, locus YKL085W, strain MDH1, active compounds read low 0.952 | S. cerevisiae deletion strains, locus YKL190W, strain CNB1, active compounds read low 0.953 | S. cerevisiae deletion strains, locus YKR026C, strain gcn3, active compounds read low 0.95 | S. cerevisiae deletion strains, locus YKR091W, strain srl3, active compounds read low 0.942 | S. cerevisiae deletion strains, locus YLL026W, active compounds read low 0.937 | S. cerevisiae deletion strains, locus YLL041C, strain sdh2, active compounds read low 0.943 | S. cerevisiae deletion strains, locus YLR262C, strain YPT6, active compounds read low 0.708 | S. cerevisiae deletion strains, locus YLR342W, strain FKS1 (second series), active compounds read low 0.876 | S. cerevisiae deletion strains, locus YLR342W, strain FKS1, active compounds read low 0.93 | S. cerevisiae deletion strains, locus YLR357W, strain rsc2, active compounds read low 1.01 | S. cerevisiae deletion strains, locus YLR370C, strain arc18, active compounds read low 0.943 | S. cerevisiae deletion strains, locus YLR384C, strain iki3, active compounds read low 0.947 | S. cerevisiae deletion strains, locus YML016C, strain PPZ1, active compounds read low 0.931 | S. cerevisiae deletion strains, locus YMR058W, strain fet3, active compounds read low 0.918 | S. cerevisiae deletion strains, locus YMR125W, strain sto1, active compounds read low 0.893 | S. cerevisiae deletion strains, locus YMR129W, active compounds read low 0.937 | S. cerevisiae deletion strains, locus YMR231W, strain pep5, active compounds read low 0.967 | S. cerevisiae deletion strains, locus YNL067W, strain RPL9B, active compounds read low 0.925 | S. cerevisiae deletion strains, locus YNL128W, strain TEP1, active compounds read low 0.95 | S. cerevisiae deletion strains, locus YNL209W, strain ssb2, active compounds read low 0.95 | S. cerevisiae deletion strains, locus YNL248C, strain rpa49, active compounds read low 0.951 | S. cerevisiae deletion strains, locus YNL250W, strain rad50, active compounds read low 0.979 | S. cerevisiae deletion strains, locus YNL271C, strain bni1, active compounds read low 0.953 | S. cerevisiae deletion strains, locus YNL322C, strain KRE1 (second series), active compounds read low 0.947 | S. cerevisiae deletion strains, locus YNL322C, strain KRE1, active compounds read low 0.948 | S. cerevisiae deletion strains, locus YNR049C, strain mso1, active compounds read low 0.964 | S. cerevisiae deletion strains, locus YNR052C, strain pop2, active compounds read low 0.946 | S. cerevisiae deletion strains, locus YOL006C, strain TOP1, active compounds read low 0.733 | S. cerevisiae deletion strains, locus YOL012C, strain htz1 1.12 | S. cerevisiae deletion strains, locus YOR001W, strain rrp6, active compounds read low 0.894 | S. cerevisiae deletion strains, locus YOR061W, strain CKA2, active compounds read low 0.957 | S. cerevisiae deletion strains, locus YOR069W, strain VPS5, active compounds read low 0.94 | S. cerevisiae deletion strains, locus YOR080W, strain dia2, active compounds read low 0.966 | S. cerevisiae deletion strains, locus YOR270C, strain vph1, active compounds read low 0.811 | S. cerevisiae deletion strains, locus YOR316C, strain cot1, active compounds read low 0.931 | S. cerevisiae deletion strains, locus YPR141C, strain kar3, active compounds read low 0.96 | S. cerevisiae strains, strain wild type, active compounds read low 0.905
